Results: PubChem BioAssay

What was measured:
[1] = inhibitors of PAF-induced NFkB signaling in CF airway cells, dose response, cell-based, uHTS hits, panel, cytotoxicity readout (AID 624344); settings: CF bronchial epithelial cells, PAF-induced NFkB reporter inhibition, with PAF, run 1; at 79 µM (top of the series) unless noted
[2] = as above; settings: CF bronchial epithelial cells, PAF-induced NFkB reporter inhibition, with PAF, run 2; at 79 µM (top of the series) unless noted

| SMILES | inhibition [1] [%] | inhibition [2] [%] |
| --- | --- | --- |
| O=C(NCCCSc1ccccc1)c1cc(Cl)ccc1O | 106 | 117 |
| Cc1ccc(NC(=O)c2ccccc2NS(=O)(=O)c2ccc(Cl)s2)cc1S(=O)(=O)N1CCOCC1 | 111 | 95.3 |
| O=C(Nc1ccc(Cl)cc1)c1nc[nH]c1C(=O)NCCCCNC(=O)c1[nH]cnc1C(=O)Nc1ccc(Cl)cc1 | 98.8 | 105 |
